IDH1 R132H inh: blocks human mutant IDH1 R132H enzyme; O75874; IDH1-R132H enzyme, NADPH consumption, diaphorase/resazurin fluorescence; Potency, µM (top dose mostly 76.6 µM), for the others: at the top dose activity change, negative = inhibition, usual class: inhibitors; 390,000 compounds, 0.093% hits; AID 602179; also: nearly all actives have a fitted effect of over 65% in size
Target sequence (O75874 whole entry R132H, stated change not applied): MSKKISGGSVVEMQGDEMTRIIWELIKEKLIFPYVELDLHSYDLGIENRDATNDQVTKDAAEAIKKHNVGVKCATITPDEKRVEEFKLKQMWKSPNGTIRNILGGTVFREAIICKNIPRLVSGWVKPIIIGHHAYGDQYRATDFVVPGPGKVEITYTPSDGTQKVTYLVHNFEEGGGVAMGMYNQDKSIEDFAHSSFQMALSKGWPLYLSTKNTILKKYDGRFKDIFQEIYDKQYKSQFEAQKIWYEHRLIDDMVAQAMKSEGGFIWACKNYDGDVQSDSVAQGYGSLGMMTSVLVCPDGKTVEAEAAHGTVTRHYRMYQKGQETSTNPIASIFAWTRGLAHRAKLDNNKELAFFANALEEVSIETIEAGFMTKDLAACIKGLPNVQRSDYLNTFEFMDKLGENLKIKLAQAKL
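IDH1-R132H (0.5 ug/mL) preincubated 30 min with compound, then NADPH (0.016 mM) and alpha-KG (2 mM) added; 80 min at RT, pH 7.5. Remaining NADPH coupled via diaphorase/resazurin to fluorescence (540/590 nm); concentration-response curves normalized to no-enzyme control.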
VDR inh: inhibitors of human vitamin D receptor. VDR-SRC2-3 peptide fluorescence polarization, 2 h. Potency, µM, without a hit: max response, negative = inhibition, hits mostly inhibitors. 400,000 compounds, 0.93% hits. AID 504847
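Reagent solutions, kept cold and dark, are dispensed first; compounds are then pinned in at 23 nl, plates briefly spun, and incubated 2 h at ambient temperature. Inhibition of VDR–SRC2-3 peptide binding is read by fluorescence polarization.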
PLK1 PBD block: inhibitors of human PLK1 polo-box domain binding | 360,000 compounds, 2.8% hits | Potency, µM, for inactives: max response, negative = inhibition, hits mostly inhibitors | Plk1 PBD binding of FITC phosphopeptide, fluorescence polarization; also: series mostly up to about 57 µM; nearly all actives have a fitted effect of over 65% in size
Sfp PPTase inh: blocks B. subtilis Sfp PPTase activity. Q9F4F7. Biochemical Sfp PPTase activity, qHTS. Potency, µM, for the others: largest response in the series, negative = inhibition, most hits filed as inhibitors. 310,000 compounds, 3.5% hits;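 also: the enzyme is Sfp with the accession as filed and its product quenches rhodamine fluorescence; 0% = enzyme reaction without inhibitor and -100% = no enzyme wells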
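After 15 min at room temperature with compound, 15 nM Sfp received 5 uM rhodamine-CoA plus 12.5 uM BHQ-2-ybbR (50 mM Hepes pH 7.6, 10 mM MgCl2). Rate came from the fluorescence difference over 30 min, ex 525/em 598 nm.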
TrxR1 inh: blocks rat thioredoxin reductase 1. Potency, µM (series often up to 114 µM), without a hit: at the top dose activity change, negative = inhibition, usual class: inhibitors. recombinant rTrxR1, NADPH fluorescence consumption, selenite substrate. O89049. 390,000 compounds, 1% hits; also: nearly all actives have a fitted effect of over 65% in size
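Rat TrxR1 (90 nM in the dispensed reagent) was pre-reduced with 400 uM NADPH for 5 min at room temperature, then incubated with compound for 15 min. After 400 uM selenite was added, NADPH fluorescence (Ex 340/Em 450 nm) was followed for 8 min.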
TrxR1 substrate: is turned over as a substrate by rat TrxR1. O89049. purified TrxR1 substrate turnover, NADPH consumption readout. Potency, µM (highest dose often 114 µM), inactives show at the top dose activity change, negative = substrate turnover. 390,000 compounds, 0.01% hits. AID 588456; also: nearly all actives have a fitted effect of over 50% in size
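Rat TrxR1, dispensed at 90 nM, was prereduced with 400 uM NADPH (final) for 5 min at ~22 deg C, then incubated with compound 15 min before 400 uM selenite. A first-read NADPH fluorescence drop versus no-compound background flagged substrates.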
* = called active by the depositor; ? = inconclusive; . = no result shown; [ ] = dose if it differs, or a comment. This is a sample that favours compounds with a hit; in the whole collection about 5.2% have one here. Calls follow the shape of the dose curve; as a rule, active = well fitted curve in the direction sought with a large enough effect; inconclusive = small, poorly fitted or top-dose-only effect, or another doubt; inactive = no such curve, though single readings can be large; an effect the other way counts as inactive or inconclusive. Unless noted, % is scaled to controls: 0 for no effect and ±100 for the full control effect; potency is read from the fitted curve at half-maximal effect.

SMILES | IDH1 R132H inh | VDR inh | PLK1 PBD block | Sfp PPTase inh | TrxR1 inh | TrxR1 substrate
Cc1ccccc1CSc1nc2cccnc2n1Cc1ccc(C(=O)NC2CC2)cc1 | -2% | 6% | . | . | 0% | 11%
CCNc1nc2c(c(=O)n(Cc3ccccc3)c(=O)n2C)n1Cc1ccccc1 | 0% | -3% | 6% | -16% | 9% | 1%
COc1ccccc1CN1C(=O)CNC1=S | 1% | 4% | -5% | 7% | 3% | 2%
Cc1cc([N+](=O)[O-])ccc1NCc1cccc2ccccc12 | 9% | -9% | -4% | . | 10% | 3%
COc1cc(/C=C(/C(=O)c2cccs2)c2nc3ccccc3[nH]2)ccc1O | -5% | ? | 5% | 8% | 14µM* | -11%[57.1 µM]
N#CC(C#N)=C1C=CC=CN1/C(=C\c1ccccc1Cl)C(=O)c1ccccc1 | -6% | ? | 1.7µM* | ? | ? | -12%
CC(C)c1ccc(/C=C/C(=O)O)cc1 | 11% | 8% | -2% | ? | -1% | -1%
Cc1cc(C)cc(OCC(=O)NN2C(=O)c3ccccc3C2=O)c1 | -1% | ? | -8% | ? | 13% | 0%
CCc1nc2ccc(C(=O)NCCc3ccc(OC)c(OC)c3)cc2nc1CC | 4% | -6% | ? | 1% | 26%[57.1 µM] | 1%[57.1 µM]
Cc1cccc(/C=N/NC(=O)c2ccc(F)cc2)n1 | 2% | -2% | -10% | 40µM* | 8% | -4%
COc1ccc(-c2nc3ccccc3o2)cc1NC(=O)COc1ccc(C)cc1 | . | . | . | . | 14% | 21%
CCn1nc(C(=O)OCC(=O)NC(C)C)c2ccccc2c1=O | 7% | ? | 19µM* | 6% | 17%[57.1 µM] | 5%[57.1 µM]
O=S1(=O)N[C@H](Cc2ccccc2)COc2cccc(N3CCC[C@H]3CO)c21 | . | . | 1% | . | . | .
O=C(NCCc1cccs1)c1ccc(Cn2c(SCc3ccccc3)nc3cccnc32)cc1 | -6% | 9% | . | . | 32% | 14%
COc1ccccc1CNCC(=O)Nc1ccc(N(C)C)cc1 | 4% | -28% | 27µM* | -19% | -7% | 4%
CN(C)C(=O)COC(=O)c1ccc(S(=O)(=O)NCc2ccco2)cc1 | 0% | -12% | 27µM* | 5% | -21% | -2%
CCCS(=O)(=O)c1c(S(=O)(=O)CCC)c2ccccn2c1C(=O)OC | 6% | -10% | ? | 7% | 40µM* | 12%
COC1=CC(=O)C=C(OC)C1=O | 19% | 22µM* | 6µM* | -80% | 32µM* | -23%
Cc1nnc(SCC(=O)c2ccc([N+](=O)[O-])cc2)s1 | 6% | -24% | -11% | 50µM* | ? | -3%
Cc1cc(O)c(C(=O)/C=C/c2cccc([N+](=O)[O-])c2)c(=O)o1 | -1% | -17% | ? | 6% | -29% | -2%
Cc1cc(/C=C2\SC(=S)NC2=O)c(C)n1-c1ccccc1 | -20% | 7% | ? | -26% | -26%[11.4 µM] | -6%[11.4 µM]
Cc1ccc(Nc2nc3ccccc3s2)cc1 | 3% | -6% | -6% | 15% | -9% | -10%
CCOC(=O)CN1C(=O)S/C(=C/c2ccco2)C1=O | 1% | ? | -6% | 28% | -3%[57.1 µM] | -15%
CCCCC(=O)Nc1ccccc1Oc1ccccc1 | 1% | 2% | -5% | 3% | 10% | -3%
COc1ccc(-c2noc(N3CCC(C(=O)N4CCN(c5ccccc5F)CC4)CC3)n2)cc1 | 26% | 12% | . | . | -7% | -5%
O=[N+]([O-])c1cnccc1Nc1ccc(F)cc1 | 3% | 11% | -14% | -10% | -6% | -4%
CCCCN1CCC(n2c(=O)[nH]c3ccccc32)CC1 | . | -7% | . | . | 25%[57.1 µM] | 12%[57.1 µM]
C=CCNC(=S)Nc1sc2c(c1C(N)=O)CCCC2 | 5% | ? | 13µM* | 50µM* | 0%[57.1 µM] | -18%[57.1 µM]
COc1ccc(OC)c(/C=N/c2oc(-c3ccco3)c(-c3ccco3)c2C#N)c1 | -1% | -5% | -12% | 25µM* | ? | -1%[57.1 µM]

High-throughput results: PubChem BioAssay, National Center for Advancing Translational Sciences (NCATS)
